Source: PubChem
Only some compounds are listed: those with a hit (about 2.5% of all), similar ones and a draw of the others.
MEKK3 PB1 HTS: MEKK3-MEK5 PB1 interaction, increase or decrease. 1.4% of 290,000 active. bead-based flow cytometry, Alexa488-MEK5 binding to MEKK3; actives lie on both sides; 0 = blocked by unlabeled MEK5, 100 = vehicle. Q99759. binding response (% of control), % at 10 µM;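 active means binding response more than 3 SD above or below the average of its plate-row segment, actives on both sides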;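 further: Alexa488 bead fluorescence after subtracting the streptavidin-only scavenger bead signal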
MEKK2 WT-MEK5: raises or lowers MEK5 binding to wildtype human MEKK2 PB1 domain; bead flow cytometry, Alexa488-MEK5 binding to MEKK2 WT; actives lie on both sides; binding response (% of control), % at 10 µM; 1.1% of 290,000 active; Q9Y2U5; in the data active means binding response below about 67% or above about 130%
GRK2 aptamer HTS: human GRK2 inhibition via aptamer displacement | P25098 | bead flow cytometry, FAM-aptamer displacement from GRK2 | inhibition of aptamer binding, % at 10 µM | 0.59% of 330,000 active;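 active means inhibition of aptamer binding above 40%, roughly 3 SD of noise, on plates passing a quality check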;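 further: median bead fluorescence of bound FAM aptamer so fluorescent compounds give negative values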
Target sequence (P25098 whole entry, looked up): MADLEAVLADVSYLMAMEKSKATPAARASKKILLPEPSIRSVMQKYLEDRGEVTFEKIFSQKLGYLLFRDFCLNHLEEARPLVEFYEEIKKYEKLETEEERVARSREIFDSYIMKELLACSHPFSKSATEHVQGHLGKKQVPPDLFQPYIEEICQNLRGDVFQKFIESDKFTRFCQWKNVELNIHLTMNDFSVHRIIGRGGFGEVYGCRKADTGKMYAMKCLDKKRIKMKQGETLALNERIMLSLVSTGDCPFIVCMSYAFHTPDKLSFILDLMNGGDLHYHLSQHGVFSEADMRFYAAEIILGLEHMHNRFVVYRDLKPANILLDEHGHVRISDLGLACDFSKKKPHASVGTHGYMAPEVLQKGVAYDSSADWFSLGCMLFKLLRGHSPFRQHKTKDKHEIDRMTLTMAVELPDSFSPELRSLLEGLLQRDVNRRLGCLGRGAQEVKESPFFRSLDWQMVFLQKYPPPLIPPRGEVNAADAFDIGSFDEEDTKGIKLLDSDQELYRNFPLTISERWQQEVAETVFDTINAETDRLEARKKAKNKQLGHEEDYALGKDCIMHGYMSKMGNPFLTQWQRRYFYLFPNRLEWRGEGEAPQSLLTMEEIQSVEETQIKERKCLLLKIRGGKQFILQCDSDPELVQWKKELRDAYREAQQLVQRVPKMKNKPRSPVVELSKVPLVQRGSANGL
MEKK2mut PB1 HTS: signal of MEK5 binding to mutant human MEKK2 PB1 domain. bead flow cytometry, Alexa488-MEK5 binding to MEKK2 mutant. percent response, % at 10 µM. 0.35% of 290,000 active; in the data active means percent response above about 24%, passing the limit was not always enough
MEKK2wt confirm: raises or lowers MEK5 binding to wildtype human MEKK2, retest; bead flow cytometry, Alexa488-MEK5 binding to MEKK2 WT; actives lie on both sides; shares compounds with MEKK3 PB1 HTS; binding response (% of control), % at 10 µM; AID 1892; 2.4% of 5,900 active; in the data active means binding response below about 16% or above about 210%; inactive means in between
MEKK2mut-MEK5: signal of MEK5 binding to mutant human MEKK2, retest; shares compounds with MEKK3 PB1 HTS; bead flow cytometry, Alexa488-MEK5 binding to MEKK2 mutant; percent response, % at 10 µM; 2% of 5,900 active; AID 1893; in the data active means percent response mostly above about 71%, no sharp cut-off; inactive means mostly below about 38%;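 further: higher means compound restores mutant binding toward wildtype level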
MEKK3 confirm: MEKK3-MEK5 PB1 inhibition, single concentration confirmation | shares compounds with MEKK3 PB1 HTS | bead flow cytometry, Alexa488-MEK5 binding to MEKK3; hits give low values | binding response (% of control), % at 10 µM | 1.8% of 5,900 active | AID 1894;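 active means binding response below 72% of control, or above a set upper limit, though filed actives all read lower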;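 further: 100% = DMSO only wells and 0% = binding blocked by excess unlabeled MEK5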
* marks the source's active call; other numbers are inactive results; . = not tested or not shown; ! = a repeat was not active; [ ] = dose if it differs, or a comment.

SMILES	MEKK3 PB1 HTS	MEKK2 WT-MEK5	GRK2 aptamer HTS	MEKK2mut PB1 HTS	MEKK2wt confirm	MEKK2mut-MEK5	MEKK3 confirm
O=C(Nc1ccc(F)cc1)c1cccnc1NCCc1ccccc1	142.0*	112.0	35.0	1.0	100.0	-6.0	103.0
Cc1ccc(NC(=S)NC(=O)c2ccccc2)cc1NC(=S)NC(=O)c1ccccc1	83.0	2.0*	1.0	-11.0	.	.	.
COc1ccc(NC(=S)N/N=C2\CC(C)(C)Oc3ccc(OC)cc32)cc1	130.0*	110.0	1.0	1.0	99.0	-1.0	104.0
CCCCC1=CC2=C(c3ccco3)C(=O)C(C)(OC(=O)c3ccc(OC)cc3)C(=O)C2=CN1Cc1ccccc1 (stereo not drawn)	105.0	101.0	0.0	1.0	.	.	.
CCN1C(=O)[C@@H]2[C@H](C1=O)[C@@H]1C(=O)Nc3ccccc3C(=O)N1[C@@H]2c1ccc(OC)cc1	.	.	1.0	.	.	.	.
CN(CCCC(=O)O)c1ccc(N=Nc2ccc([N+](=O)[O-])cc2)cc1	.	.	2.0	.	.	.	.
Cc1nn(-c2ccccc2[N+](=O)[O-])c(=O)c2ccccc12	106.0	106.0	0.0	6.0	.	.	.
CCOc1cccc2sc(N(CCCN(C)C)C(=O)c3ccc(C(=O)c4ccccc4)cc3)nc12	108.0	161.0*	0.0	35.0*	154.0	23.0	105.0
Cc1cccn2c(=O)c(/C=C(\C#N)C(N)=O)c(N3CCN(c4cccc(Cl)c4)CC3)nc12	104.0	102.0	1.0	-1.0	.	.	.
CN(Cc1c(F)cccc1Cl)C(=O)CNC(=O)c1cccs1	102.0	106.0	0.0	6.0	.	.	.
Cn1c(=O)cc(N2CCOCC2)[nH]c1=O	75.0	70.0*[inhibitor]	1.0	-20.0	106.0	7.0	105.0
Cc1ccc(NC(=S)N/N=C2\CC(C)(C)Oc3ccc(O)cc32)cc1	107.0	102.0	2.0	0.0	.	.	.
CC(=O)N(C)C1=C(N2CCOCC2)C(=O)c2ccccc2C1=O	90.0	90.0	3.0	-5.0	.	.	.
COc1cccc(NC(=S)N2CCN(c3ccc([N+](=O)[O-])cc3)CC2)c1	60.0*[inhibitor]	60.0*[inhibitor]	0.0	-16.0	99.0	-2.0	100.0
CC(C)Oc1ccc(C(=O)NCc2ccco2)cc1	107.0	108.0	0.0	5.0	.	.	.
COc1cc(OC)cc(C(=O)NCc2n[nH]c(=S)n2-c2ccccc2)c1	98.0	96.0	2.0	-2.0	.	.	.
C/C(=N\NC(=O)C1CC1)c1ccc2c(c1)OCCO2	4.0*[inhibitor]	6.0*[inhibitor]	0.0	-46.0	109.0	7.0	105.0
CCOC(=O)c1ccc[n+](C(C)C(=O)c2ccc(-c3ccccc3)cc2)c1 (stereo not drawn)	108.0	111.0	0.0	5.0	.	.	.
COc1ccc(-n2c(O)c(/C=N/NS(=O)(=O)c3cccc([N+](=O)[O-])c3)c3ccccc3c2=O)cc1OC	103.0	100.0	2.0	3.0	.	.	.
CCOc1nc(N(C)C)nc(-n2nnc(C(C)=O)c2C)n1	108.0	117.0	5.0	7.0	.	.	.
CCCCc1ccc(-c2nc(N)n[nH]2)cc1	1.0*[inhibitor]	2.0*[inhibitor]	0.0	-21.0	106.0	5.0	103.0
Cn1cc(CN2CCC(C(=O)Nc3cccc(-c4cccc(F)c4)c3)CC2)cn1	107.0	146.0*	1.0	21.0	.	.	.
CC(C)N1C(=S)N(Cc2ccco2)C(=O)C1CC(=O)Nc1ccccc1 (stereo not drawn)	103.0	104.0	0.0	0.0	.	.	.
CCn1c(C)c(C)c2cc(C(=O)NCCN3CCOCC3)ccc21	95.0	98.0	1.0	1.0	.	.	.
N#Cc1cccc(NC(=O)CC2CCCCC2)c1	100.0	-3.0*[inhibitor]	4.0	-34.0	97.0	-1.0	101.0
SMILES	MEKK3 PB1 HTS	MEKK2 WT-MEK5	GRK2 aptamer HTS	MEKK2mut PB1 HTS	MEKK2wt confirm	MEKK2mut-MEK5	MEKK3 confirm
CCC1CCCCN1CCCNC(=O)c1ccc2c(c1)NC(=O)CS2 (stereo not drawn)	101.0	116.0	0.0	4.0	.	.	.
Cc1cccc(N2CCc3c2nc2ccc(Br)cc2c3N)c1	124.0*	96.0	0.0	18.0	121.0	22.0	111.0
CCCCNS(=O)(=O)CCNCc1ccco1	.	.	6.0	.	.	.	.
CC1(C)C(=O)C2(CCCCC2)C(=O)OC1c1cccn1-c1ccc([N+](=O)[O-])cc1 (stereo not drawn)	133.0*	107.0	2.0	0.0	103.0	3.0	101.0
COc1ccc(C(CCN)c2ccc3c(c2)OCO3)cc1 (stereo not drawn)	102.0	124.0	0.0	28.0*	132.0	16.0	105.0
COc1ccc(NC(=O)c2cccnn2)cc1	105.0	105.0	13.0	3.0	.	.	.
Cc1ccc(C)c(OCC(=O)Nc2ccc(S(=O)(=O)Nc3ncccn3)cc2)c1	93.0	89.0	0.0	-13.0	.	.	.
Cc1cccc(N(C(=O)c2csnn2)C(C(=O)NCc2ccccc2)c2cccs2)c1 (stereo not drawn)	94.0	95.0	0.0	0.0	.	.	.
CSc1scc2c1-c1nc(SCC(=O)C(C)(C)C)ncc1CC2	66.0*[inhibitor]	68.0	0.0	-34.0	102.0	1.0	105.0
O=[N+]([O-])c1cc(C(F)(F)F)ccc1NCCNC(=S)Nc1ccc(Cl)cc1	107.0	139.0*	3.0	19.0	131.0	20.0	108.0
CC(=O)C1=C(C)NC(SCC(N)=O)=C(C#N)C1c1sccc1C (stereo not drawn)	76.0*[inhibitor]	84.0	0.0	-12.0	110.0	7.0	107.0
C[C@@H]1CN([C@@H](C)CO)C(=O)c2cccc(NC(=O)Nc3ccccc3)c2O[C@H]1CN(C)C(=O)Nc1cccc2ccccc12	.	.	1.0	.	.	.	.
CC(C)Cn1cnc2c(c(-c3ccccc3)c(-c3ccccc3)n2Cc2ccco2)c1=N	115.0	134.0*	0.0	16.0	126.0	27.0	100.0
Cc1cccc(N2CCN(C(=O)COc3ccc4c(c3)CCC4)CC2C)c1 (stereo not drawn)	.	.	0.0	.	.	.	.
O=C(O)CC1SC(=Nc2cccc(C(F)(F)F)c2)NC1=O (stereo not drawn)	124.0*	133.0	2.0	15.0	91.0	-7.0	82.0
O=S(=O)(Cc1ccccc1)N1CCN(Cc2ccc(F)cc2Cl)CC1	107.0	104.0	1.0	2.0	.	.	.
COc1ccccc1NC(=O)Nc1ccccc1C(=O)NCCCN1CCOCC1	95.0	91.0	0.0	-7.0	.	.	.
CCOc1c(C)cc(-c2ncccc2O)cc1C	130.0*!	96.0	2.0	0.0	101.0	-7.0	99.0
N/C(Cc1ccc([N+](=O)[O-])cc1)=N\OC(=O)c1ccc(Br)cc1	132.0*	109.0	1.0	1.0	106.0	5.0	105.0
Cc1ccnc(NC(=O)/C=C/c2cccs2)c1	120.0	178.0*	4.0	58.0*	105.0	-7.0	97.0
